Rows were chosen to be rich in hits. Some 2.5% of all compounds tested hit in one or more screens of this group.
DYRK1A inh: rat Dyrk1A kinase inhibitors, primary screen, biochemical, single point, plate reader | inhibition, % at 12.5 µM | Dual specificity tyrosine-phosphorylation-regulated kinase 1A (Rattus norvegicus), Q63470 | ADP-Glo luminescence, NFATc1 peptide | 0.43% of 310,000 active; in the data active means inhibition above about 50%
GC-B act: human GC-B receptor activators, primary screen, HEK293 GC-B cells, cGMP TR-FRET, EC30 CNP; 0.11% of 370,000 active; 0% at EC30 CNP, 100% saturating CNP; AID 1920062, 2024; Atrial natriuretic peptide receptor 2 (Homo sapiens), P20594; activation, % at 10 µM;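 active means activation at 10 µM reaching about 35% in either raw or pattern-adjusted values, limit read from the data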
HSF1 activator: HSF-1 activators, primary screen, NIH3T3-HGL cells, MG132 stress, luminescence, single point. activation, % at 9 µM. 1.7% of 300,000 active. AID 504408, 2011. NIH3T3-HGL HSF-1 luciferase reporter, 8 h; 100% = twice DMSO control signal;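 active means mean replicate activation of at least 50% with a set share of replicates each reaching 50%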
GC-A act: GC-A stimulated cGMP production enhancers – HEK293 GC-A cells, cGMP TR-FRET, EC30 ANP, primary screen; activation, % at 10 µM; 0% at EC30 ANP, 100% saturating ANP; 0.14% of 370,000 active; Atrial natriuretic peptide receptor 1 (Homo sapiens), P16066; in the data active means activation above about 40%
HSF1 inhib: HSF1 inhibitors in luciferase reporter cells, primary screen, cell-based, NIH3T3, luminescence. NIH3T3-HGL HSE-luciferase, MG132-induced, luminescence 8 h; stronger effect = lower value. activity change, negative = inhibition, % at 7.5 µM (by protocol). 0.77% of 300,000 active. AID 2098, 2009;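 active means more than half of replicate wells show activity change below -50%, luminescence cut by over half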;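 further: luciferase reports HSF-1 transcriptional activity via heat shock element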
aDG glyco act: activators of alpha-DG glycosylation, primary screen, uHTS, Pro5-aDG cells, AlphaScreen; alpha-DG glycosylation AlphaScreen (IIH6); 0% Pro5, 100% B10-LARGE cell signal; activation, % at 10 µM; 0.22% of 360,000 active;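 active means activation of at least 8% versus controls, or a plate z-score of at least 8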;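 further: Pro5 are CHO cells carrying HIG-tagged alpha-DG that lacks glycosylation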
Each line names hits and unclear results; the compound was inactive in the other large screens.

Cc1ccc(OCc2nc(-c3ccccn3)no2)cc1	HSF1 activator 63
O=C(NCc1ccco1)C1CCN(S(=O)(=O)c2cccc([N+](=O)[O-])c2)CC1	HSF1 inhib -79.8
CCCCn1c(N)c(Sc2ccccc2[N+](=O)[O-])c(=O)[nH]c1=O	none
COc1ccc(/C=C2\SC(N)=NC2=O)cc1Br	none
CN(C)CCNc1ncnc2c1sc1nc(N3CCCC3)c3c(c12)CC(C)(C)OC3	none
CCCC(CCC)C(=O)Nc1ccc2c(c1)N(C(=O)CCN1CCN(C)CC1)c1ccccc1CC2	HSF1 inhib -63
O=C(CSc1nnc(CNC(=O)c2cccs2)o1)NCc1ccc(F)cc1	HSF1 inhib -55
O=c1c2cc(N3CCOCC3)ccc2[nH]c(=S)n1Cc1ccc(Cl)cc1	HSF1 activator 56
Cc1ccc(C(=O)CCS(=O)(=O)c2ccc(F)cc2)cc1	GC-A act 52
CC(C)c1cc(CNC(=O)C2CCC(=O)N(Cc3ccccc3F)C2)on1 (stereo unspecified)	none
CC(C)C(C(=O)NC(C)(C)C)N(CCN1CCOCC1)C(=O)CNS(=O)(=O)c1ccccc1 (stereo unspecified)	none
CCS(=O)(=O)c1ncc(Cl)c(C(=O)Nc2ccc(S(=O)(=O)N3CCC(C)CC3)cc2)n1	GC-A act 41, HSF1 inhib -85
COc1cc(C(=O)NC2CCN(C)CC2)ccc1Nc1ncc2c(n1)N(Cc1ccccc1)CCC(=O)N2C	GC-B act 38 (no result: HSF1 activator, HSF1 inhib)
O=C(c1ccc(S(=O)(=O)c2cccc(Cl)c2)c([N+](=O)[O-])c1)N1CCN(c2ccccn2)CC1	none
COc1ccc(S(=O)(=O)Nc2cc(SCC(=O)O)c(O)c3ccccc23)cc1	aDG glyco act 5.0
O=C(C#Cc1ccccc1)c1ccco1	HSF1 inhib -96
CC(C)C[C@H](NC(=O)N1CCCCCC1)C(=O)O	HSF1 inhib -51
COc1ccc(C(=O)Nc2cccc(NC(C)=O)c2)cc1	none (no result: DYRK1A inh, HSF1 activator, HSF1 inhib)
COc1ccc(CCNC(=O)C2CCC(=O)N2S(=O)(=O)c2ccc(C)cc2)cc1 (stereo unspecified)	none (no result: DYRK1A inh)
Cc1cc(C(=O)COC(=O)C2=NNC(=O)CC2)c(C)n1-c1cccc(C(F)(F)F)c1	none
Cc1ccc(NC(=O)/C(C#N)=C/c2cccs2)c(C)c1	HSF1 activator 53
NC(=O)c1ccccc1NC(=O)c1ccc2ccccc2c1	HSF1 activator 66
COc1ccc(S(=O)(=O)NCCCn2ccnc2)cc1Cl	none
Nc1ccc2c(c1)C(=O)c1ccccc1-2	none
CCOc1ccc(C(=O)NCc2ccncc2)cc1OCC	HSF1 inhib -61
CCN(CC)S(=O)(=O)c1cccc(-c2nnc(SC(C)C(N)=O)n2CCc2ccccc2)c1 (stereo unspecified)	none
CCc1cc2c(nc1CC)CCCN2S(=O)(=O)c1ccccc1C	none (no result: DYRK1A inh, HSF1 activator, HSF1 inhib, aDG glyco act)
CC1(C)Cc2c(c(N3CCOCC3)nc3sc4c(NCc5ccccc5)nnnc4c23)CS1	GC-B act 50, GC-A act 47
N#CC(=C1CCCC1)c1nc(-c2cc3ccccc3oc2=O)cs1	HSF1 activator 72
CC1=NN(C(N)=S)C(C)(C)C1	HSF1 inhib -55
CS(=O)(=O)c1ccc2nc(NC(=O)Nc3cccc(Cl)c3)sc2c1	HSF1 activator 98.6
O=C(O)c1cc(S(=O)(=O)Nc2cccc3ccccc23)c(Cl)cc1Cl	none
CCCCOc1ncnc2c1[nH]c1ccc(OCC)cc12	none
Nc1c(C(=O)Nc2ccc3c(c2)OCCO3)nnn1Cc1ccc(Br)cc1	HSF1 activator 56
CN(C)C(=O)CN1CCN(C(=O)CCl)CC1	none
COc1cc(CCCN2CCNC[C@@H]2Cc2ccc(O)cc2)cc(OC)c1OC	HSF1 inhib -55
COCCNC(=O)C1CCCN(Cc2ccc(Cl)cc2)CC1 (stereo unspecified)	none (no result: DYRK1A inh, HSF1 activator, HSF1 inhib)
O=C(c1ccc2c(c1)OCO2)N1CCCN(C(=O)c2ccc3c(c2)OCO3)CC1	none
O=C(c1ccc2c(=O)n3c(nc2c1)CCCCC3)N1CCN(C(c2ccccc2)c2ccccc2)CC1	HSF1 activator 62
COc1ccc(C(=O)Nc2cccc(C)c2)cc1	HSF1 activator 62
CC1CC1C(=O)Nc1nc2ccc(Cl)cc2s1 (stereo unspecified)	HSF1 activator 61.1
Cc1csc(-c2cnn(-c3ccccc3)c2NC(=O)c2cccc(C(F)(F)F)c2)n1	HSF1 activator 81
O=C(O)c1ccccc1C(=O)c1cccc2c(Br)cccc12	GC-A act 58 (no result: HSF1 activator, HSF1 inhib)
C[C@@H]1C=C(C(=O)NCc2nc3ccccc3[nH]2)O[C@H](OCc2ccc(CO)cc2)C1	none (no result: DYRK1A inh)
COC(=O)c1ccc2c(=O)n(Cc3ccc(C(=O)NC4CCCC4)cc3)c(=S)[nH]c2c1	none
CC1CCN(c2nc(Cl)nc(Nc3ccc([N+](=O)[O-])cc3)n2)CC1	GC-A act 67
COc1ccc(N(C(=O)c2ccco2)C(C(=O)NC2CCCC2)c2cccs2)cc1 (stereo unspecified)	HSF1 activator 66
O=C(O)c1ccc(NC2=C/C(=N/S(=O)(=O)c3cccs3)c3ccccc3C2=O)cc1	none (no result: DYRK1A inh, HSF1 activator, HSF1 inhib)
O=C1/C(=C/c2cccc([N+](=O)[O-])c2)Oc2cc(O)ccc21	none
CC(C)CNc1ncnc2c1sc1nc(N3CCOCC3)c3c(c12)CC(C)(C)OC3	GC-B act 39, GC-A act 42
COc1ccc(C2CC(c3ccc4ccccc4c3)=NN2C(=O)COC(=O)C2CCC(=O)N2)cc1 (stereo unspecified)	HSF1 activator inconclusive
NC(=O)c1ccc(NC(=O)C#Cc2ccccc2)cc1	HSF1 activator 61
Cc1ccc(SCc2nc(-c3ccncc3)no2)cc1	none
Cc1ccc(-c2nc3cnccn3c2Nc2ccc3c(c2)OCO3)cc1	GC-B act 50, GC-A act 51
CC(C)c1ccc(/C=C(\c2nc3ccccc3[nH]2)S(=O)(=O)c2ccccc2)cc1	HSF1 activator 102
COc1ccc(-n2nc3c(c2NC(=O)CC(C)C)CS(=O)C3)cc1 (stereo unspecified)	none (no result: DYRK1A inh)
Cc1ccc(C(=O)Nc2cnc3ccccc3c2)cc1	HSF1 inhib -67
O=C(Oc1ccc(NC2=NS(=O)(=O)c3ccccc32)cc1)c1cccnc1	HSF1 activator 52

Screens: PubChem, several laboratories
